For 20 compounds, growth inhibition, inhibition and outcome results are on record in PubChem BioAssay.

Values without a mark were called inactive. For some of these results: Entries with a potency or affinity are not part of this list. Active and inactive are the calls of the source. Unless noted, how the calls were made is not given here.

A short description of test [1]: antimalarial activity against Dd2 strain (AID 2302;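 active means growth inhibition above 50% at the single 2 µM test dose, taken to imply half-maximal potency below 2 µM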;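 further: 0% = DMSO untreated growth and 100% = chloroquine plus artemisinin killed control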). The note with it: P. falciparum Dd2 in RBCs, LDH growth readout, 72 h; at 2 µM; stronger effect = higher value.
The nature of test [2]: HepG2 cytotoxicity, primary screen, cytotoxicity control for P. falciparum antimalarial project, cell-based, ATP luminescence (AID 2303;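 active means inhibition above 50%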;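 further: 0% = DMSO wells and 100% = digitonin-killed cells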). The note with it: HepG2 viability, 24-48 h, at 10 µM, stronger effect = higher value.
The target in test [3] is L-lactate dehydrogenase (Plasmodium falciparum (isolate CDC / Honduras)) (UniProt Q27743). Kind of test: PfLDH activity inhibition – cell lysate, 3D7 strain, counter-screen for P. falciparum growth inhibition project (AID 2304).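 Further: 0% = vehicle and 100% = reference inhibitor.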 The note with it: P. falciparum 3D7 crude extract, LDH APAD/NBT absorbance; at 2 µM; stronger effect = higher value.
Sequence of L-lactate dehydrogenase (Plasmodium falciparum (isolate CDC / Honduras)) (Q27743 whole entry, looked up): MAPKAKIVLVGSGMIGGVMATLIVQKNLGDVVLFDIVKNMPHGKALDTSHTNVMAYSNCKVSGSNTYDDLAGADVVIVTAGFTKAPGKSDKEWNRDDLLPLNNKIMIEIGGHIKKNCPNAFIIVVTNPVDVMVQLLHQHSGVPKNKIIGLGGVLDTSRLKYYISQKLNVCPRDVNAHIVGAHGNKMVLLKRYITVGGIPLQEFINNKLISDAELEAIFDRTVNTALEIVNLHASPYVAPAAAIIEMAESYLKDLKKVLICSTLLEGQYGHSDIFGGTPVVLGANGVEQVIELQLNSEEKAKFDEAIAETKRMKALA
Test [4] in a line: inhibition of 3D7 malaria parasite growth – strain 3D7 (AID 2306).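 Further: 0% = DMSO wells and 100% = chloroquine plus artemisinin control wells.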 The note with it: P. falciparum 3D7 erythrocytic growth, LDH absorbance, 72 h; at 2 µM; stronger effect = higher value.
The target of test [5] is Calcium-dependent protein kinase 1 (Plasmodium falciparum (isolate 3D7)) (UniProt P62344). Kind of test: PfCDPK1 kinase inhibitors, biochemical, TCAMS library (AID 1159585; cut-off not given, nearly all actives have IC50 up to about 0.98 µM;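 further: inhibitors leave more ATP so luminescence rises with inhibition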). The note with it: recombinant PfCDPK1, Kinase-Glo ATP depletion luminescence. For orientation: In Kinase-Glo more light means more ATP remaining.
Sequence of Calcium-dependent protein kinase 1 (Plasmodium falciparum (isolate 3D7)) (P62344 whole entry, looked up): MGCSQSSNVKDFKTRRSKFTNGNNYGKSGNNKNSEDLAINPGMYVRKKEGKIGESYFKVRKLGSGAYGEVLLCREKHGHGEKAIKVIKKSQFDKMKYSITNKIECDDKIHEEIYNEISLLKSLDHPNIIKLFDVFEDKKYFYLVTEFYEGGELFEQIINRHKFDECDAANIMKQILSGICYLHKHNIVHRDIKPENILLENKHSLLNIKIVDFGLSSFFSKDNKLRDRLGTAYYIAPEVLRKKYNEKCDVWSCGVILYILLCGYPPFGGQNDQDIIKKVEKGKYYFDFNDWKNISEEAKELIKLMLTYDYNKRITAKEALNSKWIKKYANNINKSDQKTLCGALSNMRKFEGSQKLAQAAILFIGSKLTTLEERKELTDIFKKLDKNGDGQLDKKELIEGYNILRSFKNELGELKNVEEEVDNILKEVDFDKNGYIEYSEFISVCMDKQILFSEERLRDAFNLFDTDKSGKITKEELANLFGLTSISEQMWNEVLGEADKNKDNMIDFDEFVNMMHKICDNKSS
Test [6] addresses Plasmodium falciparum protein kinase 6 (PK6, PF3D7_1337100) (UniProt Q8IDW1). Kind of test: PfPK6 kinase inhibitors, biochemical, TCAMS library (AID 1159586). The settings on record: recombinant PfPK6, Kinase-Glo ATP depletion luminescence.
Test [7] addresses Protein kinase 7 (PK7), Plasmodium falciparum 3D7 (PF3D7_0213400) (UniProt Q7YTF7). Kind of test: inhibition of Plasmodium PK7 catalytic activity – biochemical, TCAMS antimalarial set, Kinase-Glo luminescence (AID 1159587). The settings on record: recombinant PfPK7, Kinase-Glo ATP depletion luminescence.
Test [8] deals with Calcium-dependent protein kinase 4 (Plasmodium falciparum (isolate 3D7)) (UniProt Q8IBS5). Kind of test: PfCDPK4 kinase inhibitors, biochemical, TCAMS library (AID 1159588; cut-off not given, nearly all actives have IC50 up to about 0.91 µM). The note with it: recombinant PfCDPK4, Kinase-Glo ATP depletion luminescence.
Sequence of Calcium-dependent protein kinase 4 (Plasmodium falciparum (isolate 3D7)) (Q8IBS5 whole entry, looked up): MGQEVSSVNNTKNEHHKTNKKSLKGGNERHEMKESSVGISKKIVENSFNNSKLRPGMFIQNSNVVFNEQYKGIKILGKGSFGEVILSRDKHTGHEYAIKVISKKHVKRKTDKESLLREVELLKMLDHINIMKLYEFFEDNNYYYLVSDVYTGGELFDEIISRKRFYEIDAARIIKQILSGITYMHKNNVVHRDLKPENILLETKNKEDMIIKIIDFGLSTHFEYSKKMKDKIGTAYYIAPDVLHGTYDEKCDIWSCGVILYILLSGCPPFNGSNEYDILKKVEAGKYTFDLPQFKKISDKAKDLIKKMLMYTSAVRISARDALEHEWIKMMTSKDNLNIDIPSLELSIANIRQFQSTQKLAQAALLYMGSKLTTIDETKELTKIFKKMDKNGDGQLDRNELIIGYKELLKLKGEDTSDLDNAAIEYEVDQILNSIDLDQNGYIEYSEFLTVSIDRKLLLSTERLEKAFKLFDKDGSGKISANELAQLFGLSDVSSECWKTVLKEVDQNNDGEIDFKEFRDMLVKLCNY

Sequence of Protein kinase 7 (PK7), Plasmodium falciparum 3D7 (PF3D7_0213400) (Q7YTF7 1-343): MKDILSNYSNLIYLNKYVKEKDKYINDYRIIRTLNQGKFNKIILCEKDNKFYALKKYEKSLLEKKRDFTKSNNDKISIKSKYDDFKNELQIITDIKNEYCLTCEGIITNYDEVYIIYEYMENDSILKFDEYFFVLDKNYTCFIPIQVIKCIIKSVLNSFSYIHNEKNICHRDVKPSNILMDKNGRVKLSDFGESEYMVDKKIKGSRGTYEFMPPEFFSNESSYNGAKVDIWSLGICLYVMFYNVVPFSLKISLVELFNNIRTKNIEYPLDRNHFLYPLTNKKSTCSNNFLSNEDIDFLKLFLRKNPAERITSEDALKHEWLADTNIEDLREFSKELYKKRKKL
Sequence of Plasmodium falciparum protein kinase 6 (PK6, PF3D7_1337100) (Q8IDW1 1-305): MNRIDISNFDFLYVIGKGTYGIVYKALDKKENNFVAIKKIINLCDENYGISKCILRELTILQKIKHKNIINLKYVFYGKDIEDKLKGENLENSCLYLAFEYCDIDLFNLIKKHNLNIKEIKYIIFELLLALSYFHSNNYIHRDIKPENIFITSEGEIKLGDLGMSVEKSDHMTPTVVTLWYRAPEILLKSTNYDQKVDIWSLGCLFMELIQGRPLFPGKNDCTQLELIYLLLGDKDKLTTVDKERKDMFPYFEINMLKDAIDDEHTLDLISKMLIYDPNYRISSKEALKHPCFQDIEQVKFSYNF

In general, inhibition refers to the drop in the measured response relative to a control, in per cent. Turning to `CCc1ccc(C2=Nn3c(nnc3-c3cccs3)SC2)cc1`, the figures for the growth inhibition in test [1] and in test [4] were 20% and 93% (active), respectively. The results for the inhibition in test [2] and in test [3] were 9% and 0%, respectively. Moreover, the outcome in test [5], in test [6], in test [7] and in test [8] was inactive.

`COc1cc(CS(C)(=O)=O)ccc1Nc1nccc(-c2c(-c3cccc(NC(=O)c4c(F)cccc4F)c3)nn3ccccc23)n1`: the growth inhibition in test [1] was 71% (active); in test [4], 92% (active). Further, the inhibition in test [2] was 46%; in test [3], 3%. The result in test [5], in test [6], in test [7] and in test [8] was inactive.

Regarding `CC(C)(C)c1cc(NC2CC2)nc(-c2ccccn2)n1`, the growth inhibition in test [1] was 79% (active); in test [4], 94% (active). Besides, the inhibition in test [2] was 7%; in test [3], -7%. Moreover, the result in test [5], in test [6], in test [7] and in test [8] was inactive.

As to `Oc1ccc(CCNCc2ccc(OCc3ccccc3)c(OCc3ccccc3)c2)cc1`, the growth inhibition is 9% in test [1] and 88% (active) in test [4]. Further, the inhibition was 31% in test [2] and -3% in test [3]. Moreover, the outcome in test [5], in test [6], in test [7] and in test [8] was inactive.

For the compound `O=C(NCc1ccc(F)cc1)Nc1ccc(-c2cccc(-c3nc4ccc(F)cc4[nH]3)c2)cc1`, the results for the growth inhibition in test [1] and in test [4] were 99% (active) and 100% (active), respectively. Besides, the inhibition in test [2] is 31%; in test [3], -1%. The result in test [5], in test [6], in test [7] and in test [8] was inactive.

`CCc1cn(CCOC)c2ccc(C(=O)N[C@@H](Cc3ccccc3)[C@H](O)CNC(C)(C)CCCC(C)C)cc12`: the growth inhibition in test [1] and in test [4] was 98% (active) each time. The values for the inhibition in test [2] and in test [3] were 35% and 1%, respectively. Moreover, the outcome in test [5], in test [6], in test [7] and in test [8] was inactive.

As for `CCc1sc(N2CCC(C)CC2)nc1C(=O)Nc1ccc(F)cc1C(F)(F)F`, the growth inhibition in test [1] is 65% (active); in test [4], 94% (active). Moreover, the figures for the inhibition in test [2] and in test [3] were 1% and 2%, respectively. Further, the outcome in test [5], in test [6], in test [7] and in test [8] was inactive.

As to `CC(C)c1ccc(N2CCN(CCCCNC(=O)c3ccc(NC(=O)c4cc(Cl)cc(Cl)c4)cc3)CC2)cc1`, the growth inhibition in test [1] is 86% (active); in test [4], 101% (active). Further, the inhibition in test [2] was 12%; in test [3], 8%. For the same compound, the outcome in test [5], in test [6], in test [7] and in test [8] was inactive.

Turning to `COc1ccc(Nc2nccc(NCC(O)c3ccc(C(F)(F)F)cc3)n2)cc1` (stereo not given), the growth inhibition was 54% (active) in test [1] and 98% (active) in test [4]. The inhibition in test [2] was 6%; in test [3], -1%. Moreover, the result in test [5], in test [6], in test [7] and in test [8] was inactive.

Take `Cn1cncc1C(=O)Nc1cccc(-c2ccc(-c3nc4ccc(C(F)(F)F)cc4[nH]3)cc2)c1`: the growth inhibition in test [1] was 98% (active); in test [4] it was 97% (active). The inhibition in test [2] was 4%; in test [3], 1%. The result in test [5], in test [6], in test [7] and in test [8] was inactive.

On to `Clc1ccc(-c2cnc3ccc(NCc4ccncc4)nn23)cc1`, for which the growth inhibition in test [1] and in test [4] was 98% (active) throughout. Besides, the results for the inhibition in test [2] and in test [3] were 25% and 2%, respectively. Also, the result in test [5], in test [6], in test [7] and in test [8] was inactive.

Consider `Cc1cc(-c2ccc(S(=O)(=O)Nc3cc4c(cc3OC(C)C)CCN(C)CC4)cc2)ccc1Cl`, for which the values for the growth inhibition in test [1] and in test [4] were 19% and 90% (active), respectively. For the same compound, the inhibition in test [2] is 33%; in test [3], -1%. Besides, the result in test [5], in test [6], in test [7] and in test [8] was inactive.

Regarding `CC(C)N=C(N)NN=Cc1ccc(Cl)c(Cl)c1`, the growth inhibition in test [1] was 12%; in test [4] it was 101% (active). Besides, the inhibition in test [2] was -8%; in test [3], -2%. Moreover, the outcome in test [5], in test [6], in test [7] and in test [8] was inactive.

Take `COc1ccc(Nc2nc(NN=Cc3ccc(-c4ccc([N+](=O)[O-])cc4)o3)nc(Nc3ccccc3)n2)cc1`: the growth inhibition in test [1] was 17%; in test [4] it was 100% (active). The inhibition is -8% in test [2] and 5% in test [3]. Further, the outcome in test [5], in test [6], in test [7] and in test [8] was inactive.

Regarding `CCOC(=O)c1ccc(NC(=O)Nc2cccc(-c3ccc(-c4nc5ccccc5[nH]4)cc3)c2)cc1`, the growth inhibition is 86% (active) in test [1] and 100% (active) in test [4]. For the same compound, the inhibition in test [2] is 54% (active); in test [3], -2%. Also, the result in test [5], in test [6], in test [7] and in test [8] was inactive.

Consider `CCOc1ccc2nc(C)cc(NN=Cc3ccccc3[N+](=O)[O-])c2c1`, for which the values for the growth inhibition in test [1] and in test [4] were 99% (active) and 101% (active), respectively. Also, the inhibition in test [2] was 91% (active); in test [3], -5%. For the same compound, the outcome in test [5], in test [6], in test [7] and in test [8] was inactive.

Consider `CN(CCS(C)(=O)=O)Cc1ccc(-c2ccc3ncnc(Nc4ccc(OCc5cccc(F)c5)c(Cl)c4)c3c2)o1`, for which the growth inhibition in test [1] is 65% (active); in test [4], 101% (active). Also, the inhibition was 25% in test [2] and -1% in test [3]. Besides, the outcome in test [5], in test [6], in test [7] and in test [8] was inactive.

As to `CCc1c(CCNCCCCCCNCc2ccc3c(c2CC)OCO3)ccc(OC)c1OC`, the growth inhibition was 19% in test [1] and 100% (active) in test [4]. Also, the inhibition in test [2] was 38%; in test [3], 6%. Besides, the result in test [5], in test [6], in test [7] and in test [8] was inactive.

In the case of `Cc1nn(C)c(C)c1CN(Cc1nc(-c2cccc(Oc3ccccc3)c2)oc1C)C1CC1`, the growth inhibition is 98% (active) in test [1] and 101% (active) in test [4]. Moreover, the inhibition in test [2] is 7%; in test [3], 0%. Further, the outcome in test [5], in test [6], in test [7] and in test [8] was inactive.

Turning to `O=C(Nc1ccc(F)c([N+](=O)[O-])c1)Nc1cc(C(F)(F)F)ccc1Cl`, the growth inhibition in test [1] is 86% (active); in test [4], 101% (active). Further, the inhibition was 5% in test [2] and 0% in test [3]. Further, the outcome in test [5], in test [6], in test [7] and in test [8] was inactive.
